Laboratory results from PubChem BioAssay (NCATS).
Inconclusive results are not listed. Activity calls are given as the source filed them. The call rests on the fitted dose curve; in most records, active means well fitted curve in the direction sought with a large enough effect; inconclusive means small, poorly fitted or top-dose-only effect, or another doubt; inactive means no such curve, though single readings can be large; an effect the other way counts as inactive or inconclusive.

How the values were obtained:
[1] = qHTS assay to identify small molecule inhibitors of chordoma cells - UCH-2 (AID 1259356); further: series mostly up to about 46 µM
[2] = P-glycoprotein substrates identified in KB-8-5-11 adenocarcinoma cell line, qHTS therapeutic library screen (AID 1346987); settings: outcome: dose series up to 44.5 µM; further: series mostly up to about 44 µM; nearly all actives have a fitted effect of over 65% in size
Outline: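 KB-8-5-11: colchicine-selected sub-line of KB-3-1 over-expressing P-gp; assay medium lacked colchicine. 72 h drug exposure at 37 degree C, CellTiter-Glo.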

[3] = NS1 protein of Zika virus - qHTS assay to identify small molecule inhibitors in human HEK 293 cells (AID 1347053); further: series mostly up to about 46 µM; nearly all actives have a fitted effect of over 55% in size
Outline: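 Following 20 h seeding, HEK 293 cells took compound, then 1 h later ZIKV MR766 (MOI = 0.5). Incubation ran 24 h at 37 C before TR-FRET detection of NS1; a drop in signal indicates inhibition.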

[4] = qHTS of pediatric cancer cell lines to identify multiple opportunities for drug repurposing: Primary screen for TC32 cells (AID 1347089); further: nearly all actives have a fitted effect of over 60% in size
Outline: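 Luminescent ATP read-out (CellTiter-Glo) of metabolically active TC32 cells after 48 h exposure. Concentration-response curves came from 11-point (MIPE, 0.78 nM–46 µM) or 8-point (NPC, 0.59 nM–46 µM) primary titrations; follow-up used 11 points.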

[5] = qHTS of pediatric cancer cell lines to identify multiple opportunities for drug repurposing: Primary screen for SJ-GBM2 cells (AID 1347091)
Outline: (§1)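 Viability measured as metabolically active cells via CellTiter-Glo luminescence following 48 hours of compound exposure, 11-point dilutions in confirmatory testing. 500-1,000 cells/well plated 5 hours before dosing; controls were DMSO and 2.3 µM bortezomib.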

[6] = qHTS of pediatric cancer cell lines to identify multiple opportunities for drug repurposing: Primary screen for A673 cells (AID 1347092); further: nearly all actives have a fitted effect of over 45% in size
Outline: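 Cell viability of A673 measured by CellTiter-Glo ATP luminescence after 48 hours compound exposure. Dilution series spanned 0.78 nM to 46 µM (MIPE, 11-point) or 0.59 nM to 46 µM (NPC, 8-point); bortezomib 2.3 uM positive control.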

[7] = qHTS of pediatric cancer cell lines to identify multiple opportunities for drug repurposing: Primary screen for SK-N-MC cells (AID 1347093); further: series mostly up to about 46 µM
Outline: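 Metabolically active cells were quantified by ATP-dependent luminescence (CellTiter-Glo, 15 min at room temperature) following 48 h treatment. Cells had been plated at 500-1,000 per well and settled for 5 h beforehand.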

[8] = qHTS of pediatric cancer cell lines to identify multiple opportunities for drug repurposing: Primary screen for BT-37 cells (AID 1347094); further: series mostly up to about 57 µM
Outline: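 CRCs from 8- or 11-point titrations (lowest final 0.59 nM NPC, 0.78 nM MIPE). Cell viability: CellTiter-Glo after 48 h incubation, 15 min room-temperature development, luminescence imaging.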

[9] = qHTS of pediatric cancer cell lines to identify multiple opportunities for drug repurposing: Primary screen for DAOY cells (AID 1347090); further: series mostly up to about 46 µM; nearly all actives have a fitted effect of over 55% in size
Outline: as §1

Measured: Potency

CN1CCN(C(=O)C2CCCCC2)CC1
not listed: [9]
inactive: all other assays above

CC(=O)SC[C@@H](Cc1ccccc1)C(=O)NCC(=O)OCc1ccccc1
not listed: [7] | [9]
inactive: all other assays above

CC(C)(C)NCC(O)COc1cccc2c1CCC(=O)N2 (configuration not stated)
not listed: [9]
inactive: all other assays above

Cc1cc(C)c(NC(=O)CN(CC(=O)O)CC(=O)O)c(C)c1Br
not listed: [2]
inactive: all other assays above

NNC(=O)CP(=O)(c1ccccc1)c1ccccc1
not listed: [7] | [9]
inactive: all other assays above

Cc1c(C)c2c(c(C)c1OC(=O)c1cccnc1)CC[C@@](C)(CCC[C@H](C)CCC[C@H](C)CCCC(C)C)O2
not listed: [9]
inactive: all other assays above

CC(C)NC[C@@H](O)COc1ccc(CC(N)=O)cc1
not listed: [5] | [9]
inactive: all other assays above

CC(=O)N[C@H]1[C@H]([C@H](O)[C@H](O)CO)OC(C(=O)O)=C[C@@H]1N=C(N)N
not listed: [9]
inactive: all other assays above

C[n+]1ccccc1/C=N/O
not listed: [2]
inactive: all other assays above

COC(=O)c1cccnc1
not listed: [2]
inactive: all other assays above

CN(C/C=C/C#CC(C)(C)C)Cc1cccc2ccccc12
inactive: [1] | [2] | [3] | [4] | [8]

Nc1ccncc1N
not listed: [6] | [7] | [9]
inactive: all other assays above

Nc1ccc(C(=O)Oc2ccccc2)c(O)c1
not listed: [9]
inactive: all other assays above

CCN[C@H]1CN(CCCOC)S(=O)(=O)c2sc(S(N)(=O)=O)cc21
not listed: [9]
inactive: all other assays above

CCCCCOC(=O)Nc1nc(=O)n([C@@H]2O[C@H](C)[C@@H](O)[C@H]2O)cc1F
not listed: [7] | [9]
inactive: all other assays above

O=C(O)c1ccc[n+]([O-])c1
not listed: [5] | [9]
inactive: all other assays above

CCCNC(C)(C)COC(=O)c1ccccc1
not listed: [7] | [9]
inactive: all other assays above

CC(=O)Nc1ccc(OCCOCCOc2ccc(NC(C)=O)cc2)cc1
not listed: [2]
inactive: all other assays above

CCCCOC(=O)c1ccc(N)cc1
not listed: [2]
inactive: all other assays above

CC(C(=O)O)c1ccc2c(c1)Cc1cccnc1O2 (configuration not stated)
not listed: [2] | [7]
inactive: all other assays above

CC(=O)N(CC(O)CO)c1c(I)c(C(=O)NCC(O)CO)c(I)c(C(=O)NCC(O)CO)c1I (configuration not stated)
not listed: [2] | [5]
inactive: all other assays above

Nc1ncnc2c1ncn2[C@@H]1O[C@H](COP(=O)(O)O)[C@@H](O)[C@H]1O
not listed: [2] | [7]
inactive: all other assays above

CC(=O)N1C[C@H](O)C[C@H]1C(=O)O
not listed: [2] | [5]
inactive: all other assays above

CC(=O)N(CC(O)CN(C(C)=O)c1c(I)c(C(=O)NCC(O)CO)c(I)c(C(=O)NCC(O)CO)c1I)c1c(I)c(C(=O)NCC(O)CO)c(I)c(C(=O)NCC(O)CO)c1I (configuration not stated)
not listed: [2]
inactive: all other assays above

CCOc1ccccc1O[C@H](c1ccccc1)[C@H]1CNCCO1
not listed: [2] | [6]
inactive: all other assays above

CCN(CC)CCc1nc(-c2ccccc2)no1
not listed: [2] | [7] | [9]
inactive: all other assays above

COC(=O)c1ccccc1C(=O)c1ccc(OCCN2CCCCC2)cc1
not listed: [2] | [9]
inactive: all other assays above
